Data on 37 molecules can be found in PubChem BioAssay (NCI).

The panel holds about 79,000 compounds, 15% with a hit somewhere; the sample as a whole holds those more often. Unmarked numbers belong to inactive results. Calls of active or inactive are those of the source. No stated cut-off is given here; in the data, active means growth inhibition above about 70%; inactive means the rest.

Assay [1] can be described thus: NCI Yeast Anticancer Drug Screen. Data for the rad50 strain (AID 155).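 Further: 0% = growth of vehicle-only cultures of the same strain.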 Particulars: S. cerevisiae rad50 strain growth inhibition; at 50.0 µM; active compounds read high. Put shortly: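 Compounds were tested on a yeast strain with an engineered DNA damage repair alteration; the reported value is growth inhibition normalised to vehicle treatment.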
The nature of assay [2]: NCI Yeast Anticancer Drug Screen. Data for the mec2-1 strain (AID 157). Particulars: S. cerevisiae mec2-1 strain, at 50.0 µM, active compounds read high. Put shortly:
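Strain: mec2-1 (DNA repair/cell cycle alteration). Compound exposure, then growth measured; inhibition expressed relative to vehicle.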

The nature of assay [3]: NCI Yeast Anticancer Drug Screen. Data for the sgs1 mgt1 strain (AID 161).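 Further: 0% = growth of cultures given vehicle only.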 Particulars: S. cerevisiae sgs1 mgt1 strain, at 50.0 µM, active compounds read high. The procedure, abridged: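 Genetically altered yeast, compound exposure, growth inhibition relative to vehicle.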
A short description of assay [4]: NCI Yeast Anticancer Drug Screen. Data for the cln2 rad14 strain (AID 165).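 Further: 0% = growth equal to vehicle treated cultures.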 To be noted: S. cerevisiae cln2 rad14 strain, at 50.0 µM, active compounds read high. The procedure, abridged:
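Compounds are applied to the cln2 rad14 yeast strain, and growth is then compared with that of vehicle-treated cultures to give inhibition.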

Assay [5] is described as follows: NCI Yeast Anticancer Drug Screen. Data for the bub3 strain (AID 167). Particulars: S. cerevisiae bub3 mutant strain, at 50.0 µM, active compounds read high. Put shortly: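 Growth of a checkpoint-deficient yeast mutant is measured after compound exposure. Values represent inhibition relative to vehicle.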
Assay [6] in a line: NCI Yeast Anticancer Drug Screen. Data for the mlh1 rad18 strain (AID 175). Particulars: S. cerevisiae mlh1 rad18 strain growth inhibition; at 50.0 µM; active compounds read high. The procedure, abridged:
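Read-out is yeast growth inhibition, calculated against vehicle-only controls. The compound was applied to a strain engineered with DNA damage repair alterations.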

For `Cc1ccc(S(=O)(=O)N/N=C/C(C)(C)C)cc1`, the growth inhibition in assay [1] is 17.4%; in assay [2], -3.25%; in assay [3] it was 8.95%; in assay [4], -19%; in assay [5], -6.75%; in assay [6], 16.6%.
For the molecule `COC(OC)(c1ccccc1)c1ccccc1`, the growth inhibition in assay [1] is -33%; in assay [2] it was -27.4%; in assay [3], -33%; in assay [4], -11.1%; in assay [5], -40.6%; in assay [6], -18.6%.
As to `Cc1nnc(N=Nc2c(O)[nH]c3ccccc23)[nH]c1=O`, the growth inhibition in assay [1] was 7.05%; in assay [2], 1.2%; in assay [3], -6.65%; in assay [4] it was -0.2%; in assay [5], 2.65%; in assay [6] it was 16.1%.
Consider `Cc1ccc(S(=O)NOCc2ccccc2)cc1` (configuration not stated), for which the growth inhibition in assay [1] is 3.25%; in assay [2] it was 16.4%; in assay [3], 5.3%; in assay [4], 11.4%; in assay [5], 11.1%; in assay [6] it was 51%.
Turning to `O=C(Nc1cccc([N+](=O)[O-])c1)c1ccccc1Cl`, the growth inhibition was -0.65% in assay [1]; 16.1% in assay [2]; 1.85% in assay [3]; 0.8% in assay [4]; 12.9% in assay [5]; 8.75% in assay [6].
For the molecule `CCOC(=O)c1nc2ccc(C(F)(F)F)cc2[nH]c1=O`, the growth inhibition is -23.9% in assay [1]; -14.2% in assay [2]; -17.4% in assay [3]; -47.2% in assay [4]; -11.8% in assay [5]; -10% in assay [6].
As for `O=C(NC1CC1)c1ccccc1`, the growth inhibition in assay [1] is 5.8%; in assay [2], 1.6%; in assay [3] it was 4.7%; in assay [4] it was -5.9%; in assay [5] it was 1.85%; in assay [6] it was -15.7%.
As to `Cn1nc(-c2cccc(N)c2)cc1Cl`, the growth inhibition in assay [1] was -17.6%; in assay [2], -10.4%; in assay [3], 3.75%; in assay [4] it was -39.5%; in assay [5] it was -15.6%; in assay [6], 2.95%.
Consider `CS(=O)c1ccc(C(F)(F)F)cc1C(=O)O` (configuration not stated), for which the growth inhibition is -3.3% in assay [1]; 9.95% in assay [2]; 9.7% in assay [3]; -24.4% in assay [4]; -20.5% in assay [5]; 9.85% in assay [6].
Consider `Cc1c2c(cc3c1CCC1(C)C3CCC1C(C)/C=C/C(C)C(C)C)CC(O)CC2` (configuration not stated), for which the growth inhibition in assay [1] was 6.65%; in assay [2], 11.8%; in assay [3], 2.6%; in assay [4], -0.2%; in assay [5], -3%; in assay [6], 20.5%.
As for `O=C(OCc1ccccc1)c1ccc(Cl)cc1`, the growth inhibition in assay [1] was 22.9%; in assay [2], 5.7%; in assay [3] it was 20.6%; in assay [4], 15.2%; in assay [5] it was -1.65%; in assay [6] it was 4.4%.
On to `O=C(O)C1OCOC2C(CO)OCOC12` (configuration not stated), for which the growth inhibition was 11.8% in assay [1]; -5.35% in assay [2]; 17% in assay [3]; -29.9% in assay [4]; -3.6% in assay [5]; 11.1% in assay [6].
`O=[N+]([O-])c1cc2c3c(cccc3c1O)CC2`: the growth inhibition in assay [1] was -18.1%; in assay [2], -8.9%; in assay [3], -4%; in assay [4], -9.85%; in assay [5] it was 4.45%; in assay [6], 24%.
In the case of `CN(C)c1ccc(C2(c3ccc(N(C)C)cc3)OC(=O)c3cc(N(C)C)ccc32)cc1`, the growth inhibition in assay [1] is 4.55%; in assay [2] it was -6.2%; in assay [3], -0.75%; in assay [4], -31.7%; in assay [5], 16.4%; in assay [6], 33.7%.
In the case of `CC(=O)Nc1ccc(/C=N/NC(N)=O)cc1`, the growth inhibition in assay [1] was 16.4%; in assay [2], 11.6%; in assay [3], 19.8%; in assay [4] it was 8.55%; in assay [5], -0.7%; in assay [6], 9.35%.
As for `CCO/C=C1\SC(=S)N(CCc2ccc(OC)c(OC)c2)C1=O`, the growth inhibition in assay [1] is -0.85%; in assay [2], -6.85%; in assay [3], -10.9%; in assay [4], -2.2%; in assay [5], -5.6%; in assay [6] it was -10.5%.
As for `COc1cccc(NC(=O)C(=O)C2C=CCS2(=O)=O)c1` (configuration not stated), the growth inhibition in assay [1] was 0.4%; in assay [2], -0.65%; in assay [3] it was -31.4%; in assay [4], -6.6%; in assay [5], -28.3%; in assay [6] it was -13%.
As to `N#[N+]c1ccc(Nc2ccccc2)cc1`, the growth inhibition is -8.2% in assay [1]; 9.55% in assay [2]; -20.1% in assay [3]; 12.3% in assay [4]; -10.8% in assay [5]; -4.25% in assay [6].
With `C[n+]1ccccc1/C=C/c1ccc([N+](=O)[O-])cc1`, the growth inhibition in assay [1] was 9%; in assay [2], 5.8%; in assay [3] it was 13.2%; in assay [4], -10.3%; in assay [5], -1.8%; in assay [6], 6.3%.
`CN(C)CCCN1CC2C3CCCCC3=C3CCCCC3C2C1` (configuration not stated): the growth inhibition was -15.4% in assay [1]; 0.6% in assay [2]; -24.1% in assay [3]; -16.9% in assay [4]; 1.85% in assay [5]; -16.9% in assay [6].
`O=c1/c(=C/c2ccc3c(c2)OCO3)sc2nnc(-c3ccco3)n12`: the growth inhibition was 1.85% in assay [1]; -30.1% in assay [2]; 17.9% in assay [3]; 20.6% in assay [4]; -19.9% in assay [5]; -3.35% in assay [6].
For `C/C(C=C(C#N)C#N)=C\c1ccccc1`, the growth inhibition was 25.3% in assay [1]; 11.3% in assay [2]; -5.7% in assay [3]; 14.2% in assay [4]; 36.9% in assay [5]; 17.6% in assay [6].
With `Cc1cc(Cl)c(=O)n(-c2ccc(Cl)cc2)n1`, the growth inhibition in assay [1] is 27.3%; in assay [2], -4.6%; in assay [3], 9.45%; in assay [4] it was 4.7%; in assay [5] it was 15.3%; in assay [6], 44.9%.
Take `CCN(CC)CCN1C(=O)c2cccc3c(N)c(OC)cc(c23)C1=O`: the growth inhibition in assay [1] was 47.5%; in assay [2], -27.8%; in assay [3], -20.8%; in assay [4] it was -11.9%; in assay [5], -24.2%; in assay [6] it was -48.3%.
Consider `CS(=O)(=O)OCC(CCl)(CCl)CCl`, for which the growth inhibition in assay [1] was -4.5%; in assay [2] it was 0.55%; in assay [3] it was 0.15%; in assay [4] it was 3.2%; in assay [5] it was -3.45%; in assay [6] it was -0.8%.
For `CC(C)N=C(NC#N)NS(=O)(=O)c1cnccc1Nc1ccc(Cl)cc1`, the growth inhibition in assay [1] is -11.1%; in assay [2] it was 18.8%; in assay [3], -13%; in assay [4] it was -1.9%; in assay [5], -18.1%; in assay [6], 24.8%.
Consider `Cc1ccc(S(=O)(=O)N2CCOCC2)cc1`, for which the growth inhibition was -2.9% in assay [1]; -20.1% in assay [2]; -13.3% in assay [3]; 15.5% in assay [4]; -0.7% in assay [5]; -30.4% in assay [6].
As for `NC(=O)c1ccccn1`, the growth inhibition in assay [1] is 20.7%; in assay [2] it was -5.45%; in assay [3], 15%; in assay [4], 18.3%; in assay [5], 0.75%; in assay [6], 28.4%.
Take `O=C(O)C(Cc1c[nH]c2ccccc12)Nc1ccc([N+](=O)[O-])cc1[N+](=O)[O-]` (configuration not stated): the growth inhibition is -27.7% in assay [1]; -3.95% in assay [2]; 13.8% in assay [3]; -10.7% in assay [4]; 3.6% in assay [5]; 7.55% in assay [6].
For `COCc1c(C)[nH]c2ccc(N(C)C)cc2c1=O`, the growth inhibition in assay [1] is -6.75%; in assay [2] it was -3.6%; in assay [3] it was -14.8%; in assay [4], -42%; in assay [5] it was -4.9%; in assay [6], -6.55%.
Take `Cc1ccc(-c2nc3ccccc3cc2N)cc1`: the growth inhibition is 5.85% in assay [1]; 7.65% in assay [2]; -0.45% in assay [3]; -14% in assay [4]; 3.15% in assay [5]; -4.4% in assay [6].
Consider `Cc1c(COC(=O)NC(C)C)c(COC(=O)NC(C)C)c(-c2ccccc2)n1-c1ccccc1`, for which the growth inhibition was -16% in assay [1]; -1.95% in assay [2]; 13.8% in assay [3]; -8.1% in assay [4]; -14.1% in assay [5]; 64.2% in assay [6].
Turning to `O=S(=O)(Nc1cccc(Cl)c1)c1ccc(Cl)cc1`, the growth inhibition was 99.7% (active) in assay [1]; 99.8% (active) in assay [2]; 99.8% (active) in assay [3]; 99.6% (active) in assay [4]; 99.7% (active) in assay [5]; 99.7% (active) in assay [6].
Regarding `Clc1ccc(-c2nnc(-c3cccc4ccccc34)o2)cc1Cl`, the growth inhibition in assay [1] is 10.1%; in assay [2], -32.3%; in assay [3], -29.5%; in assay [4] it was 54%; in assay [5], -47.9%; in assay [6], -15%.
On to `Clc1cc(Cl)nc(Cl)n1`, for which the growth inhibition was 2.4% in assay [1]; -7.1% in assay [2]; -4.95% in assay [3]; 21.1% in assay [4]; 4.6% in assay [5]; -1.65% in assay [6].
With `COC(=O)[C@H]1C=C[C@@H](C)n2c(=O)c3ccccc3c(=O)n21`, the growth inhibition was -9% in assay [1]; 15.4% in assay [2]; -1.4% in assay [3]; -9.75% in assay [4]; -19.1% in assay [5]; -6.8% in assay [6].
As to `Cc1ccc(Cc2ccc(CCc3ccc(Cc4ccc(C)cc4)cc3)cc2)cc1`, the growth inhibition in assay [1] was 10.2%; in assay [2], 7.15%; in assay [3] it was 18.6%; in assay [4] it was 32.4%; in assay [5], 12.2%; in assay [6] it was 11.5%.
